What all share (conditions): 10 µM; exposure time: 3 h pre-incubation + 3 h imaging
In assay [1] the test system is Danio rerio larvae (5 dpf). Description: habituation to 1-s acoustic pulses, difference vs DMSO (percentage points (treated minus DMSO)); higher = more of the behaviour than the DMSO vehicle control. The method, boiled down: (§1)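 Library drugs were diluted 1000× from DMSO stocks into egg water to reach 10 µM and applied to 5-dpf wild-type zebrafish larvae in 96-well ProxiPlates, 48 larvae per drug. The larvae stayed exposed for 3 h before imaging and for the 3 h of imaging at 28.5 °C. Behaviour scores, given in percentage points, are the treated mean minus the vehicle mean for movement and upper-half location.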

The subject of assay [2] is Danio rerio larvae (5 dpf). Kind of assay: excitability to 1-s acoustic pulses, difference vs DMSO (percentage points (treated minus DMSO)); higher = more of the behaviour than the DMSO vehicle control. The gist of the method:
as §1

The subject of assay [3] is Danio rerio larvae (5 dpf). Description: startle response to 20-s acoustic pulses, difference vs DMSO (percentage points (treated minus DMSO)); higher = more of the behaviour than the DMSO vehicle control. The method, boiled down:
as §1

The subject of assay [4] is Danio rerio larvae (5 dpf). Kind of assay: optomotor response to fast red moving lines, difference vs DMSO (percentage points (treated minus DMSO)); higher = more of the behaviour than the DMSO vehicle control. The method, boiled down: as §1
The test system of assay [5] is Danio rerio larvae (5 dpf). Kind of assay: activity during period 15 (no stimuli), difference vs DMSO (percentage points (treated minus DMSO)); higher = more of the behaviour than the DMSO vehicle control. The gist of the method: as §1
Assay [6] deals with Danio rerio larvae (5 dpf). Description: optomotor response to green moving lines, difference vs DMSO (percentage points (treated minus DMSO)); higher = more of the behaviour than the DMSO vehicle control. The gist of the method: as §1

We go through 23 compounds from the supplement of paper PMC9023506.

Counter-ions that a name gives are not always drawn.

Turning to `CC(=O)S[C@@H]1CC2=CC(=O)CC[C@]2(C)[C@H]2CC[C@@]3(C)[C@@H](CC[C@@]34CCC(=O)O4)[C@H]12` [Spironolactone], the “habituation to 1-s acoustic pulses” value in assay [1] was -0.287. For the same compound, the “excitability to 1-s acoustic pulses” value in assay [2] came to 1.36. Regarding `CCCN(CCc1cccs1)[C@H]1CCc2c(O)cccc2C1` [Rotigotine hydrochloride], in assay [3], the “startle response to 20-s acoustic pulses” value was -4.68. With `Cn1cnc([N+](=O)[O-])c1Sc1ncnc2[nH]cnc12` [Azathioprine], the “excitability to 1-s acoustic pulses” value in assay [2] was -0.039.

Take `CC(C)N(CCCCOCC(=O)NS(C)(=O)=O)c1cnc(-c2ccccc2)c(-c2ccccc2)n1` [Selexipag]: the “habituation to 1-s acoustic pulses” value in assay [1] was -0.45. As to `CCCc1nc2c(C)cc(-c3nc4ccccc4n3C)cc2n1Cc1ccc(-c2ccccc2C(=O)O)cc1` [Telmisartan], the “habituation to 1-s acoustic pulses” value in assay [1] is -0.195. The “startle response to 20-s acoustic pulses” value in assay [3] amounted to 3.69. Take `COCCCOc1cc(C[C@@H](C[C@H](N)[C@@H](O)C[C@H](C(=O)NCC(C)(C)C(N)=O)C(C)C)C(C)C)ccc1OC` [Aliskiren hemifumarate]: the “habituation to 1-s acoustic pulses” value in assay [1] was 7.12. Also, in assay [2], the “excitability to 1-s acoustic pulses” value amounted to 12.2. For the same compound, the optomotor response in assay [4] was found to be 2.22. Take `CC(C)C(=O)Nc1ccc([N+](=O)[O-])c(C(F)(F)F)c1` [Flutamide]: the optomotor response in assay [4] is -21.1. In the case of `COc1cc(N)c(Cl)cc1C(=O)NC1CCN(CCCOc2ccc(F)cc2)CC1OC` (stereo unspecified) [Cisapride], the “startle response to 20-s acoustic pulses” value in assay [3] is -0.377. For the compound `Cc1cc(C2CCCCC2)n(O)c(=O)c1` [Ciclopirox], in assay [5], the “activity during period 15” value was determined as 10.7.

Turning to `O=C1CCc2ccc(OCCCCN3CCN(c4cccc(Cl)c4Cl)CC3)cc2N1` [Aripiprazole], the “habituation to 1-s acoustic pulses” value in assay [1] was -5.72. For the same compound, the “startle response to 20-s acoustic pulses” value in assay [3] was -4.17.

Consider `CCCC1O[C@@H]2C[C@H]3[C@@H]4CCC5=CC(=O)C=C[C@]5(C)[C@H]4[C@@H](O)C[C@]3(C)[C@]2(C(=O)CO)O1` (stereo partly specified) [Budesonide], for which the “excitability to 1-s acoustic pulses” value in assay [2] is -1.66. The optomotor response in assay [4] came to 0.572. With `Clc1ccc2nsnc2c1NC1=NCCN1` [Tizanidine hydrochloride], in assay [1], the “habituation to 1-s acoustic pulses” value is -2.36. In addition, the “excitability to 1-s acoustic pulses” value in assay [2] came out at 3.69. The “optomotor response to green moving lines” value in assay [6] was -0.817. As for `OCCN(CCO)c1nc(N2CCCCC2)c2nc(N(CCO)CCO)nc(N3CCCCC3)c2n1` [Dipyridamole], in assay [6], the “optomotor response to green moving lines” value turned out to be 5.01. Moreover, the “startle response to 20-s acoustic pulses” value in assay [3] stood at 6.96. Take `CCCCc1nc(Cl)c(CO)n1Cc1ccc(-c2ccccc2-c2nnn[nH]2)cc1` [Losartan potassium]: the “startle response to 20-s acoustic pulses” value in assay [3] is -0.252. As to `CCOC(=O)N1CCC(=C2c3ccc(Cl)cc3CCc3cccnc32)CC1` [Loratidine], the “activity during period 15” value in assay [5] is -25. Moreover, in assay [4], the optomotor response was -26.1.

Regarding `CN(C)CCc1c[nH]c2ccc(Cn3cncn3)cc12` [Rizatriptan benzoate], in assay [5], the “activity during period 15” value was -3.72. In addition, the “startle response to 20-s acoustic pulses” value in assay [3] is 4.29. For the same compound, in assay [4], the optomotor response was 5. With `Nc1nc2c(ncn2COCCO)c(=O)[nH]1` [Acyclovir], the “activity during period 15” value in assay [5] is -4.38. Moreover, the “startle response to 20-s acoustic pulses” value in assay [3] was determined as 0.665. As to `CCN(Cc1ccncc1)C(=O)C(CO)c1ccccc1` (stereo unspecified) [Tropicamide], in assay [3], the “startle response to 20-s acoustic pulses” value is -8.17. Also, in assay [4], the optomotor response is -0.214. As to `CCOC(=O)[C@H](CCc1ccccc1)N[C@@H](C)C(=O)N1[C@H](C(=O)O)C[C@@H]2CCC[C@@H]21` [Ramipril], in assay [4], the optomotor response was -1.3. As to `NC(=O)OCC(COC(N)=O)c1ccccc1` [Felbamate], the “habituation to 1-s acoustic pulses” value in assay [1] was determined as 2.95. Moreover, in assay [2], the “excitability to 1-s acoustic pulses” value was -4.78. The optomotor response in assay [4] is 8.45. In the case of `CN1CC2c3ccccc3Oc3ccc(Cl)cc3C2C1` (stereo unspecified) [Asenapine maleate], in assay [1], the “habituation to 1-s acoustic pulses” value was -9.25. In addition, the “activity during period 15” value in assay [5] turned out to be 40.8. For the same compound, the optomotor response in assay [4] was -11.9. On to `CC(CCc1ccc(O)cc1)NCCc1ccc(O)c(O)c1` (stereo unspecified) [Dobutamine hydrochloride], for which the optomotor response in assay [4] was -7.53.

For `CC1(C)O[C@@H]2[C@@H](CO[C@@]3(COS(N)(=O)=O)OC(C)(C)O[C@@H]23)O1` [Topiramate], the “habituation to 1-s acoustic pulses” value in assay [1] was -3.26.
